Measurements published in PubChem BioAssay AID463173 (ICCB-Longwood Screening Facility, Harvard Medical School, 2010).
The campaign covered roughly 52,000 compounds. About 4,300 (8.3%) were called active. For the sample, actives were picked, then their nearest neighbours and some compounds at random. A number with no mark means an inactive call. No stated cut-off is given here; in the data, active means survival mostly below about 52% (no sharp cut-off); inactive means mostly above about 56%.

test system: DeltatarO mutant; assay: S. aureus survival, RN4220 and DeltatarO strains – OD600, teichoic acid synthesis inhibitors, primary screen (AID 463173); details: S. aureus RN4220 wild type/DeltatarO growth, OD600, 18 h, active compounds read low, screened at 18.75 µg/mL (by protocol)

Structure (SMILES)	survival
COc1ccc(Cl)cc1NC(=O)c1c(NCc2sccc2C)sc2c1CCCC2	71%
CCCCCn1c(-c2ccc(OC)c(OC)c2)nc2ccccc21	1% (active)
O=C(Nc1ccc(C(=O)OCc2cc(=O)n3c4c(sc3n2)CCCC4)cc1)c1ccc(F)cc1	101%
COc1ccccc1CNC(=O)CCn1cnc2ccccc2c1=O	-5% (active)
Clc1ccc(-c2nnn3c2nc(N2CCCCC2)c2ccccc23)cc1	25% (active)
CCC(=O)N1CCc2cc(Br)cc(S(=O)(=O)CCC(=O)N(C)c3cccc(C)c3)c21	62%
Cc1ccc(N2CCN(C(=O)C3CCN(c4ncnc5c4nc4n5CCCCC4)CC3)CC2)c(C)c1	79%
COc1cc2[nH]c(=O)n(CCCCCC(=O)N3CCN(c4cccc(C(F)(F)F)c4)CC3)c(=O)c2cc1OC	83%
Cc1cc(C)c2oc(-c3ccc(Cl)c(NC(=O)c4cccs4)c3)nc2c1	55% (active)
Nc1nn(-c2ccccc2)nc1C(=O)OCc1c(F)cccc1Cl	28% (active)
CCc1ccc(CNC(=O)C2CCN(C(=O)N3CC(CC)Oc4ccc(C)cc43)CC2)cc1 (stereo not drawn)	55%
Cc1ccc2c(CN3CCN(C(=O)c4ccc(F)cc4)CC3)cc(=O)oc2c1	33% (active)
CCOc1ccc(NS(=O)(=O)c2ccc3[nH]cc(C(=O)N(C)Cc4ccccc4)c(=O)c3c2)cc1	6% (active)
Cc1oc(-c2cccc(Cl)c2)nc1CN1CCC(C(=O)NCCCN2CCN(c3ccc(F)cc3)CC2)CC1	119%
COc1cccc(C(=O)Nc2ccc(-c3nc4ccccc4s3)cc2Cl)c1	72%
COc1ccc2c(c1)Cc1sc(NC(=O)c3ccccc3C)nc1-2	102%
Cc1cc(NC(=O)CSc2nc3c([nH]c4ccccc43)c(=O)n2-c2ccccc2F)no1	88%
COc1ccc(OC)c(NC(=O)Cn2cc(S(=O)(=O)c3ccccc3)c(=O)c3cc(C)ccc32)c1	70%
O=S1(=O)N=C(Nc2cccc(C(F)(F)F)c2)c2ccccc21	53%
COc1ccccc1-c1cc(C(=O)NCc2ccccc2)c2c(-c3ccc(C)cc3)[nH]nc2n1	80%
CC(C)c1nnc(NC(=O)c2nc(S(=O)(=O)Cc3ccccc3)ncc2Cl)s1	46%
Cc1cc(NC2C3CC4CC(C3)CC2C4)n2ncnc2n1 (stereo not drawn)	105%

Structure (SMILES)	survival
Cc1ccc2[nH]cc(S(=O)(=O)c3ccc(C)c(C)c3)c(=O)c2c1	81%
O=C(CCn1c(=O)oc2ccccc21)n1c(=O)oc2ccccc21	108%
Cn1c(=O)n(C)c2cc(N3CCOCC3)c(NS(=O)(=O)c3ccc(Cl)cc3)cc21	75%
Cc1cccc(C(=O)Nc2cc(-c3nc4cccnc4s3)ccc2C)c1	45% (active)
Cc1cc(C)c2oc(C(=O)Nc3ccc(S(=O)(=O)N4CCC(C)CC4)cc3)cc(=O)c2c1	48%
Cc1ccc(-c2nc(SCC(=O)Nc3cc(C)on3)c3c(=O)n(C)c(=O)n(C)c3n2)cc1	83%
CC(C)(C)c1ccc(Cn2c(Cc3ccccc3)nc3ccccc32)cc1	0% (active)
Cc1c(NC(=O)C(C)(C)Oc2ccc(Cl)cc2)cccc1-c1nc2ccccc2o1	2% (active)
Cc1ccc2nc(-c3ccc(N4CCOCC4)cc3)c(Nc3ccccc3C)n2c1	71%
CCOc1ccc(CCNC(=O)Cn2ccc3cc(S(=O)(=O)N4CCCCCC4)ccc32)cc1	126%
O=C(NCc1ccccc1)c1nn(-c2ccccc2)nc1CO	108%
CCCN(C(=O)Cc1nc(-c2ccc(OC)cc2)no1)c1ccccc1C	85%
Cc1ccc(-n2c(=O)c3c(cnn3C)n(CC(=O)Nc3c(C)cccc3C)c2=O)cc1	85%
CCOC(=O)c1cnc2c(C)c(C)ccc2c1NCCCCCO	84%
Cc1ccc(NC(=O)CSc2ccc(-c3ccccn3)nn2)cc1F	49%
Cc1cc2cc(CN(CC3COCCO3)S(=O)(=O)c3ccc(F)cc3)c(=O)[nH]c2cc1C (stereo not drawn)	103%
Cc1cccc(N2CCN(C3(c4ccccc4)C(=O)c4ccccc4C3=O)CC2)c1C	79%
CC1Cc2ccccc2N1C(=O)c1cnsn1 (stereo not drawn)	97%
CN1C(=O)CSC1=Nc1cccc(C(=O)O)c1	89%
O=C(O)C1C(c2ccccc2)C(C(=O)N2CCCCC2)C1c1ccccc1 (stereo not drawn)	101%
CC1CCC(Nc2nnnn2-c2ccccc2)CC1 (stereo not drawn)	87%
